Among all 360,000 compounds or so, about 2,400 (0.67%) were called active.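 How the source made its calls: active means activation above a run cutoff, the mean activation of all tested compounds plus 3 SD (cut at about 14% in these data); inactive means the rest.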 The entries come from a sample that favours actives as a whole.
These molecules were tested against 5-hydroxytryptamine receptor 2A (Mus musculus) (UniProt P35363) (assay: activation of mouse 5-HT2A receptor – cell-based, luminescence, primary screen (AID 624169;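 further: 0% = plate median of compound wells and 100% = 30 µM serotonin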)). Details: CHO-K1 mHTR2A beta-arrestin complementation, at 7.6 µM, active compounds read high, percent of 30 µM serotonin response.
Sequence of 5-hydroxytryptamine receptor 2A (Mus musculus) (P35363 whole entry, looked up): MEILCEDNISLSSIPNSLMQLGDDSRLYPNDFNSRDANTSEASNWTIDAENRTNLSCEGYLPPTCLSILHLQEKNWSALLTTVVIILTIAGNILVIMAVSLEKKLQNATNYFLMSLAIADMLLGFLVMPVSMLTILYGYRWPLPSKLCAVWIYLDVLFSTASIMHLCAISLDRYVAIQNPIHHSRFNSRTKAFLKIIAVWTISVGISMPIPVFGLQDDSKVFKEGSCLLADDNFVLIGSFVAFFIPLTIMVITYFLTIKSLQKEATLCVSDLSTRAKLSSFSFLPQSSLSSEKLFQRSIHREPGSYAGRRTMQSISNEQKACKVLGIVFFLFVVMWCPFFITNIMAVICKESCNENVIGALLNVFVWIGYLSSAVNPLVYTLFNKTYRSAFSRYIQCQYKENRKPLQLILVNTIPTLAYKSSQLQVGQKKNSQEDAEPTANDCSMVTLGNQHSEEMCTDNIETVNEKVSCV
In the case of `CSc1ncnc2c1ncn2CCCNCc1ccco1`, the activation is reported as 5.16% (inactive).
For `O=C(Cc1ccsc1)N1CCN(S(=O)(=O)c2cc(C(F)(F)F)cc(C(F)(F)F)c2)CC1`, the activation was 16.3% (active).
`Cc1ccc(S(=O)(=O)N2CCN(c3ncnc4ccccc34)CC2)cc1` was tested, and the activation was 16.6% (active).
In the case of `O=C1C2N=NN(CC(=O)N3N=C(c4cccc5ccccc45)CC3c3ccccc3)C2C(=O)N1c1ccccc1` (stereo unspecified), the activation is reported as 2.13% (inactive).
With `O=C(CN(Cc1ccc(Br)cc1)S(=O)(=O)c1ccccc1)NCc1ccncc1` the activation was -1.63% (inactive).
With `O=C(c1ccncc1)N1CCN(c2ccc3ccccc3n2)CC1` the activation was 25.6% (active).
`O=C(O)c1ccc(S(=O)(=O)N2CCC(Cc3ccccc3)CC2)cc1` was tested, and the activation was 22.2% (active).
With `CCOC(=O)c1ccc(NC(=O)CCn2c(=O)oc3ccccc32)cc1` the activation was -5.94% (inactive).
`Cc1cccc(CN2CCN(C3CN(Cc4cn(Cc5ccccc5F)nn4)S(=O)(=O)C3)CC2)c1` (stereo unspecified) was tested, and the activation was 7.98% (inactive).
For `CNS(=O)(=O)c1cccc(C(=O)OCC(=O)N2c3ccccc3NC(=O)C2(C)C)c1`, the activation was -2.19% (inactive).
`Cc1ccc(CN2CCN(c3ncccn3)CC2)c(C)c1` was tested, and the activation was 25.6% (active).
`Cc1ccc2nc(-c3ccncc3)cc(C(=O)Nc3ccc(OC(F)F)cc3)c2c1` was tested, and the activation was -2.82% (inactive).
`Cc1cccc(NC(=O)CSc2nnc(NC(=O)CN3CCOCC3)s2)c1` was tested, and the activation was 4.08% (inactive).
In the case of `NCCCC[C@@H]1NC(=O)[C@H](CCC(=O)O)NC(=O)c2cc([N+](=O)[O-])cc(I)c2NCC[C@@H](C(N)=O)NC1=O`, the activation is reported as -1.82% (inactive).
In the case of `Cc1ccc(C(NC(=O)C2CCN(CCOc3ccc(Cl)cc3Cl)CC2)c2ccccn2)cc1` (stereo unspecified), the activation is reported as -3.52% (inactive).
With `O=C(CN1CCOCC1)N1CCCc2c1c(=O)oc1ccc(OCc3ccccc3)cc21` the activation was -4.24% (inactive).
For `Cc1oc2cc([N+](=O)[O-])c(O)c([N+](=O)[O-])c2c1C(=O)c1ccc(Br)cc1`, the activation was -3.12% (inactive).
With `COC(=O)CSc1nnc(-c2cccnc2)o1` the activation was 1.04% (inactive).
In the case of `CC(=O)c1ccc(OCC(O)CN2CCN(S(=O)(=O)c3cccc(Br)c3)CC2)cc1` (stereo unspecified), the activation is reported as 1.8% (inactive).
With `O=C(OCC(=O)N1CCOCC1)c1ccc(N2CCOCC2)c([N+](=O)[O-])c1` the activation was -5.4% (inactive).
In the case of `O=C(COC(=O)/C=C/c1cccc(Cl)c1)NCCc1ccccc1`, the activation is reported as -2.95% (inactive).
With `COc1ccccc1CNC(=O)Cn1c(=O)oc2cc(Cl)ccc21` the activation was -2.35% (inactive).
For `COc1ccccc1N1CC(C(=O)NCCN2C(=O)S/C(=C\c3cccnc3)C2=O)CC1=O` (stereo unspecified), the activation was -0.83% (inactive).
In the case of `COc1ccc(N(C(=O)CNC(=O)c2ccco2)C(C(=O)NCC2CCCO2)c2ccccc2)cc1Cl` (stereo unspecified), the activation is reported as -3.88% (inactive).
With `Cc1cccc(-n2c(Cc3cc(=O)[nH]c(=O)[nH]3)nnc2SCC(=O)Nc2cccc(C(F)(F)F)c2)c1` the activation was 3.15% (inactive).
For `CC(C)c1nnc(NC(=O)CCC(=O)N2CCN(c3cccc(Cl)c3)CC2)s1`, the activation was 10.8% (inactive).

From PubChem BioAssay AID624169 (The Scripps Research Institute Molecular Screening Center, 2012)
